From ChEMBL document CHEMBL4513216, “Probing the Open Global Health Chemical Diversity Library for Multistage-Active Starting Points for Next-Generation Antimalarials” (ACS Infect Dis, 2020)
About 2,700 (4%) of roughly 68,000 compounds showed an effect of 50% or more. The entries come from a sample that favours strong results as a whole.

test system: Plasmodium berghei; experiment: Screen against P. berghei liver stage (PbLuc), transformed with Luciferase, at 2uM; assay type: functional, HepG2; conditions: tested at 2 uM

SMILES	INHIBITION [%]
CC(C)n1ccnc1CN1CCCN(C(=O)CC2CCCO2)CC1 (centres undefined)	33.82
Cc1cc(NC(=O)NCC(O)c2ccc(F)c(F)c2)n(C)n1 (centres undefined)	-12.19
CC(C(=O)Nc1cccc(F)c1)N(C)CCN1CCOCC1 (centres undefined)	57.23
c1ccc(-c2nc(CN3CCCC3Cn3cncn3)no2)cc1 (centres undefined)	-5.3
CNC(=O)c1cccc(NC(=O)NCc2ccccc2)c1C	-7.16
CN(C)c1ccc(NC(=O)CN2CCS(=O)(=O)CC2)cn1	71.64
CC(C)c1ccc(OCCC(=O)N2CCC(CC(N)=O)CC2)cc1	31.19
Cn1cnc2c1CCN(Cc1cccc(C(N)=O)c1)C2	74.87
Cc1csc(N2CCN(C(=O)CCc3nccs3)CC2)n1	-18.67
CC(NC(=O)Cc1cccs1)(C(N)=O)c1cccc(Cl)c1 (centres undefined)	-18.59
CO[C@@H]1CCN(C(=O)c2cc(C)on2)C[C@@H]1Cc1ccccc1	52.91
CN(C)C[C@@H]1CN(C2CCN(c3ccc(Cl)cc3)CC2)C[C@@H]1CO	63.46
CSC(C)C(=O)NS(=O)(=O)c1ccc(F)c(C(F)(F)F)c1 (centres undefined)	51.48
c1cc(-c2nnn3c2COC(CNCC2CCOCC2)C3)ccn1 (centres undefined)	86.79
CCc1cnc(CN(C(C)=O)C2CCN(CCc3ccncc3)C2)o1 (centres undefined)	17.31
O=C(C1=CCCC1)N1CCC[C@]2(C[C@@H](OCc3ccccn3)CO2)C1	3.72
Cc1nc(C)n(C2CCCN(C(=O)c3csc(C)n3)C2)n1 (centres undefined)	-47.87
CCOCC1CN(Cc2ccco2)Cc2nccn2C1 (centres undefined)	-7.76
Cc1nc(C2CCCN(C(=O)c3ccc(S(C)(=O)=O)cc3)C2)no1 (centres undefined)	-6.56
Cc1ccc(CN2CCN(c3ncccc3C(N)=O)CC2CCO)cc1 (centres undefined)	3.92
O=C(NCCCNC(=O)C1CCC1)NCCn1cccc1	7.33
Cc1cccc(C(=O)N2CCCCC2c2nc3cc(F)ccc3[nH]2)n1 (centres undefined)	65.04
Cc1cc(NC(=O)N(CCC#N)CCCN(C)C)ccc1F	-11.32
CCN1C[C@@H]2C[C@H](C(=O)NCc3cccnc3)[C@H](C1)O2	-19.81
CCc1nnc(CN2CCOC(Cn3cc(C)cn3)C2)o1 (centres undefined)	-50.23
Cn1ccnc1CN1CCC2(CC1)CC(N1CCCC1)c1ccccc12 (centres undefined)	-11.26

SMILES	INHIBITION [%]
COc1ccccc1CN1CC[C@H]2C[C@@H](C(=O)N3CCCC3)O[C@H]2C1	52.4
Cn1ccnc1CN1CCN(CC(O)c2ccc(F)cc2)CC1 (centres undefined)	-10.66
COCCOc1ccccc1C(=O)N1CCCCC1c1nccs1 (centres undefined)	45.75
Cn1ccnc1C(=O)N1CCOC(Cc2ccc(Cl)cc2)C1 (centres undefined)	43.23
CCc1ncncc1C(=O)NCCNS(=O)(=O)c1ccc(C)cc1	-41.64
Cc1nc(C)n(C2CCCN(C(=O)c3cncnc3C)C2)n1 (centres undefined)	62.82
CCOc1ccc(OCCN2CCC(N3CCNC3=O)CC2)cc1	12.81
OCC1(O)CCN(Cc2noc(-c3ccccc3)n2)CC1	26.3
CCc1nc2ccccc2c(=O)n1CC1(O)CCN(C(=O)C(C)C)CC1	59.91
Cc1cc(C)c(S(=O)(=O)Nc2c(C)nc(N(C)C)nc2C)cc1C	-46.61
COC(=O)NCC(=O)N1CCC(Oc2cccc(C)c2)CC1	-31.79
CCC(C(=O)NC1CCCCC1)n1cccc(OC)c1=O (centres undefined)	-6.88
CCCn1nc2c(cc1=O)CN(CC1CCCCO1)CC2 (centres undefined)	28.72
CCN1CCO[C@]2(CCC[C@H]2COCc2csc(C)n2)C1	32.95
CCCN1CCN(C(=O)c2cc3ccccc3cn2)[C@H]2CS(=O)(=O)C[C@H]21	35.01
CN1CCN(CC2(O)CCN(C(=O)CCc3ccccc3F)C2)CC1 (centres undefined)	-20.27
Cc1nc(C)n(C2CCCN(C(=O)c3cscn3)C2)n1 (centres undefined)	-13.94
CC(C#N)NS(=O)(=O)c1cccc(C(C)C)c1 (centres undefined)	69.67
CN1CCC2(CCCN(C(=O)c3cncn3C)C2)CC1	13.26
Cc1n[nH]cc1CNC1CCN(c2cccc(C(F)(F)F)c2)CC1	78.72
CN(CCCc1cnn(C)c1)Cc1cc2n(n1)CCNC2	19.66
COc1ccc(CC(=O)N2CCCC2c2nc(C)c(C)c(O)n2)cc1 (centres undefined)	29.48
CC(=O)N1CCC(Oc2ccc(C#N)cn2)CC1	-1.02
Cc1cc(C)n(C2CN(CC(O)c3cc(F)ccc3F)C2)n1 (centres undefined)	53.98
CC(O)CCn1ccc2[nH]c(=O)c(C#N)cc2c1=O (centres undefined)	44.41
Cc1nnc(N2CCCC(CS(N)(=O)=O)C2)c(C#N)c1C (centres undefined)	57.79

SMILES	INHIBITION [%]
CN(C)c1ccc(C(=O)N2CCCC(n3cccn3)C2)nn1 (centres undefined)	37.68
CC(C)[C@@H]1CN(Cc2cnc(C3CCCCC3)nc2)C[C@H]1N(C)C	-1.57
CCc1nc(CC(=O)N2CCC(C(=O)N(CC)CC)CC2)cs1	-6.37
CN1CC(=O)N(c2ccsc2)CC12CCN(C(=O)c1ccc[nH]1)C2 (centres undefined)	53.98
CNC(=O)c1cccc(NC(=O)NC(C)CCc2cccn2C)c1C (centres undefined)	-54.27
CN(C)C[C@@H]1CN(C2CCN(c3ccccc3Cl)CC2)C[C@@H]1CO	32.26
COCCCNc1ncc(-c2cccc(F)c2)c(-c2nccn2C)n1	-18.57
c1cnn(CC2CN(Cc3noc(C4CC4)n3)CCO2)c1 (centres undefined)	-28.51
CNC(=O)CN1CCN(C(=O)c2ccn(C)c(=O)c2)CC1	-16.28
Cc1cc(NCc2cc3n(n2)CCCN(S(C)(=O)=O)C3)ncn1	-14.84
O=C(NC1CCN(c2ncccc2F)C1)c1cccc(-n2ccnn2)c1 (centres undefined)	25.78
CCn1nc(CC(C)C)cc1C(=O)NCC(F)(F)F	1.04
CC(C(=O)NCc1ccc(F)cc1)N(C)CCN1CCOCC1 (centres undefined)	10.71
CN(C)CC1CN(c2ncnc3ccsc23)CCO1 (centres undefined)	44.6
Cc1ccc([C@@]2(O)CC[C@@H]3CN(S(=O)(=O)c4cn(C)nc4C)C[C@@H]32)cc1	55.74
Cc1ncc2c(c1CNC(=O)C1(C)CC1)CCNC2	51.9
O=C(Cn1ccc2ccc(Cl)cc21)NCc1ccc(C(=O)O)cc1	30.98
CCc1nnc(CN(CC)C(=O)C2CC(=O)N(C3CC3)C2)o1 (centres undefined)	10.02
CCc1ccsc1C(=O)N(C)CCc1ccncc1	70.66
O=C1CC(c2ccccc2)C2(CCN(C(=O)c3cnccn3)CC2)N1 (centres undefined)	20.87
CS(=O)(=O)Cc1nc(CN2CCCc3sccc3C2)cs1	38.67
CCc1cnc(CN2C(=O)CC3(CCSC3)C2=O)o1 (centres undefined)	15.39
Cc1c(NCc2ccc(C#N)cc2)cccc1S(=O)(=O)NC1CC1	21.14
CN1CC(C(=O)NC2(c3ccc(Cl)cc3)CCOCC2)CC1=O (centres undefined)	3
COc1ccc(CN2CCN(C(=O)c3ccc(C)n3C)CC2)cc1	-10.64
Cc1ccnc(OC[C@]23COC[C@H]2CN(C(=O)Cc2ccsc2)C3)n1	11.1

SMILES	INHIBITION [%]
Cc1nccn1CCC1CCN(C2CCC3(CCNCC3)CC2)CC1	34.52
O=C(CCc1cn[nH]c1)N1CCC(C2CCN(c3ncccn3)CC2)C1 (centres undefined)	45.48
Cc1cc(C)n(C2=NC(NCCCO)c3c(sc4c3CCCC4)N2)n1 (centres undefined)	30.54
CS(=O)(=O)NCCN1CCSCC1c1ccc(Cl)cc1 (centres undefined)	36.28
N[C@H]1CN(C(=O)Cc2ccc(CO)cc2)C[C@@H]1C1CC1	39.97
OC1(CNc2ccccc2)CCNCC1	51.61
COc1c(CNC2CCN(c3ncccn3)CC2)c(C(C)C)nn1C	-79.53
CC(c1nc(C2CC2)no1)N1CCN(Cc2nnc(C3CC3)o2)CC1 (centres undefined)	49.01
CCN1N=C(C(=O)N2CCCC(c3noc(C)n3)C2)CCC1=O (centres undefined)	10.23
Cc1ccc2nc(CN(C)Cc3ccc(C)o3)cc(=O)n2c1	5.02
CCn1nc(C)c(CNC(=O)NCC(C)(O)c2ccc(C)o2)c1C (centres undefined)	-109.32
COc1ccc(C2(C(=O)N3C[C@@H](C(=O)O)[C@H](C(C)C)C3)CC2)cc1	17.2
Cc1cc(C(=O)N(C)Cc2cccs2)nc(N2CCCC2)n1	50.9
O=C(O)c1ccn(-c2cccc(NC(=O)c3ccccc3Cl)c2)n1	23.43
CN(C)CCCN(CCC#N)C(=O)Nc1ccc2[nH]ccc2c1	-28.09
CN(Cc1ccccc1)C(=O)CN1CCCC(Cn2cncn2)C1 (centres undefined)	45.5
CN(C)CC(=O)N1CCc2sc(C(=O)N3CCN(C)CC3)cc21	34.93
CC(C)c1noc(CCC(=O)Nc2cc(C(F)(F)F)c[nH]c2=O)n1	64.9
COc1ccccc1C(=O)N1CCN(C(=O)CCn2ccnc2)CC1	51.4
CCc1c(C)nc2ccccc2c1N1CCC(O)CC1	60.13
COc1cc(N2CCC(c3nccn3Cc3ccccc3)CC2)ncn1	-2.99
CC(C)(C)OC(=O)NCC1CCCCN1Cc1cccnc1 (centres undefined)	24.05
CN(C)S(=O)(=O)N1CCC(Oc2cccnn2)CC1	20.38
CN(Cc1cccs1)C(=O)c1ccc(=O)n(C)c1	7.67
CSCCCNc1ncnc2cccc(F)c12	28.79
CC(c1nc(C(C)(C)C)no1)S(=O)(=O)CC(=O)N1CCCC1 (centres undefined)	-3.22
